Source: PubChem BioAssay AID1159580 (chemical genetic matrix, 2015)
In all, about 5,500 compounds went through this assay and about 2,000 (36%) were called active. Roughly 18% stayed inconclusive and do not appear here. No stated cut-off is given here; in the data, active means normalized growth mostly below about 0.91 (no sharp cut-off); inconclusive means no clear call, values can overlap the other calls; inactive means mostly above about 0.92. This is one part of the list.

Experiment: chemical genetic growth profiling, strain panel (AID 1159580);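 further: tested at 20 µM; growth read once vehicle control cultures reached saturation at 30 °C; 1 = growth at the plate median or of vehicle wells; lower values mean less growth of the strain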
Conditions: growth OD

Measured: normalized growth

CCN(CC)CCOc1ccc2c(c1)C(=O)c1cc(OCCN(CC)CC)ccc1-2
inactive: S. cerevisiae deletion strains, locus YJR075W, strain HOC1, active compounds read low 0.998 | S. cerevisiae deletion strains, locus YKL009W, strain mrt4, active compounds read low 0.973 | S. cerevisiae deletion strains, locus YKL068W, active compounds read low 0.975 | S. cerevisiae deletion strains, locus YKL085W, strain MDH1 (second series), active compounds read low 1.02 | S. cerevisiae deletion strains, locus YKL085W, strain MDH1, active compounds read low 1.02 | S. cerevisiae deletion strains, locus YKL160W, strain elf1, active compounds read low 0.96 | S. cerevisiae deletion strains, locus YKL190W, strain CNB1, active compounds read low 0.991 | S. cerevisiae deletion strains, locus YKR001C, strain vps1, active compounds read low 0.986 | S. cerevisiae deletion strains, locus YKR026C, strain gcn3, active compounds read low 0.98 | S. cerevisiae deletion strains, locus YKR091W, strain srl3, active compounds read low 0.982 | S. cerevisiae deletion strains, locus YLL001W, strain dnm1, active compounds read low 1.01 | S. cerevisiae deletion strains, locus YLL026W, active compounds read low 0.992 | S. cerevisiae deletion strains, locus YLL041C, strain sdh2, active compounds read low 0.998 | S. cerevisiae deletion strains, locus YLR027C, strain aat2, active compounds read low 0.996 | S. cerevisiae deletion strains, locus YLR039C, strain RIC1, active compounds read low 0.963 | S. cerevisiae deletion strains, locus YLR058C, strain SHM2, active compounds read low 0.994 | S. cerevisiae deletion strains, locus YLR102C, strain apc9, active compounds read low 0.975 | S. cerevisiae deletion strains, locus YLR113W, strain HOG1, active compounds read low 0.988 | S. cerevisiae deletion strains, locus YLR221C, strain rsa3, active compounds read low 0.993 | S. cerevisiae deletion strains, locus YLR258W, strain gsy2, active compounds read low 0.979 | S. cerevisiae deletion strains, locus YLR262C, strain YPT6 (second series), active compounds read low 1.05 | S. cerevisiae deletion strains, locus YLR262C, strain YPT6, active compounds read low 0.96 | S. cerevisiae deletion strains, locus YLR268W, strain sec22, active compounds read low 0.984 | S. cerevisiae deletion strains, locus YLR320W, strain mms22, active compounds read low 0.995 | S. cerevisiae deletion strains, locus YLR330W, strain CHS5, active compounds read low 0.988 | S. cerevisiae deletion strains, locus YLR342W, strain FKS1 (second series), active compounds read low 1.01 | S. cerevisiae deletion strains, locus YLR342W, strain FKS1, active compounds read low 0.981 | S. cerevisiae deletion strains, locus YLR357W, strain rsc2, active compounds read low 0.963 | S. cerevisiae deletion strains, locus YLR370C, strain arc18, active compounds read low 0.987 | S. cerevisiae deletion strains, locus YLR371W, strain rom2, active compounds read low 0.961 | S. cerevisiae deletion strains, locus YLR384C, strain iki3, active compounds read low 0.984 | S. cerevisiae deletion strains, locus YLR418C, strain cdc73, active compounds read low 1.06 | S. cerevisiae deletion strains, locus YML016C, strain PPZ1, active compounds read low 0.995 | S. cerevisiae deletion strains, locus YML032C, strain rad52, active compounds read low 0.968 | S. cerevisiae deletion strains, locus YML120C, strain ndi1, active compounds read low 0.985 | S. cerevisiae deletion strains, locus YML124C, strain tub3, active compounds read low 0.987 | S. cerevisiae deletion strains, locus YMR058W, strain fet3, active compounds read low 0.994 | S. cerevisiae deletion strains, locus YMR078C, strain ctf18, active compounds read low 0.978 | S. cerevisiae deletion strains, locus YMR125W, strain sto1, active compounds read low 0.978 | S. cerevisiae deletion strains, locus YMR129W, active compounds read low 0.982 | S. cerevisiae deletion strains, locus YMR205C, strain PFK2, active compounds read low 0.969 | S. cerevisiae deletion strains, locus YMR223W, strain ubp8, active compounds read low 0.982 | S. cerevisiae deletion strains, locus YMR231W, strain pep5, active compounds read low 0.99 | S. cerevisiae deletion strains, locus YMR263W, strain SAP30, active compounds read low 1 | S. cerevisiae deletion strains, locus YMR307W, strain GAS1, active compounds read low 1.09 | S. cerevisiae deletion strains, locus YNL067W, strain RPL9B, active compounds read low 0.999 | S. cerevisiae deletion strains, locus YNL071W, strain lat1, active compounds read low 0.988 | S. cerevisiae deletion strains, locus YNL128W, strain TEP1, active compounds read low 0.987 | S. cerevisiae deletion strains, locus YNL153C, strain GIM3, active compounds read low 1.01 | S. cerevisiae deletion strains, locus YNL183C, strain NPR1, active compounds read low 0.939 | S. cerevisiae deletion strains, locus YNL209W, strain ssb2, active compounds read low 0.976 | S. cerevisiae deletion strains, locus YNL233W, strain BNI4, active compounds read low 1.02 | S. cerevisiae deletion strains, locus YNL248C, strain rpa49, active compounds read low 0.98 | S. cerevisiae deletion strains, locus YNL250W, strain rad50, active compounds read low 0.983 | S. cerevisiae deletion strains, locus YNL271C, strain bni1, active compounds read low 0.993 | S. cerevisiae deletion strains, locus YNL298W, strain CLA4, active compounds read low 0.971 | S. cerevisiae deletion strains, locus YNL307C, strain MCK1, active compounds read low 0.975 | S. cerevisiae deletion strains, locus YNL322C, strain KRE1 (second series), active compounds read low 0.96 | S. cerevisiae deletion strains, locus YNL322C, strain KRE1, active compounds read low 0.983 | S. cerevisiae deletion strains, locus YNR049C, strain mso1, active compounds read low 0.968 | S. cerevisiae deletion strains, locus YNR052C, strain pop2, active compounds read low 0.975 | S. cerevisiae deletion strains, locus YOL006C, strain TOP1, active compounds read low 1.02 | S. cerevisiae deletion strains, locus YOL012C, strain htz1 0.871 | S. cerevisiae deletion strains, locus YOL147C, strain pex11, active compounds read low 0.992 | S. cerevisiae deletion strains, locus YOR001W, strain rrp6, active compounds read low 0.988 | S. cerevisiae deletion strains, locus YOR061W, strain CKA2, active compounds read low 0.994 | S. cerevisiae deletion strains, locus YOR069W, strain VPS5, active compounds read low 0.996 | S. cerevisiae deletion strains, locus YOR070C, strain gyp1, active compounds read low 0.989 | S. cerevisiae deletion strains, locus YOR080W, strain dia2, active compounds read low 0.983 | S. cerevisiae deletion strains, locus YOR083W, strain WHI5, active compounds read low 0.968 | S. cerevisiae deletion strains, locus YOR106W, strain vam3, active compounds read low 0.944 | S. cerevisiae deletion strains, locus YOR136W, strain idh2, active compounds read low 0.985 | S. cerevisiae deletion strains, locus YOR144C, strain elg1, active compounds read low 0.97 | S. cerevisiae deletion strains, locus YOR184W, strain ser1, active compounds read low 0.976 | S. cerevisiae deletion strains, locus YOR231W, strain MKK1, active compounds read low 0.985 | S. cerevisiae deletion strains, locus YOR265W, strain rbl2, active compounds read low 0.976 | S. cerevisiae deletion strains, locus YOR270C, strain vph1, active compounds read low 1.07 | S. cerevisiae deletion strains, locus YOR290C, strain snf2, active compounds read low 0.964 | S. cerevisiae deletion strains, locus YOR316C, strain cot1, active compounds read low 0.995 | S. cerevisiae deletion strains, locus YPL051W, strain arl3, active compounds read low 0.97 | S. cerevisiae deletion strains, locus YPL055C, strain LGE1, active compounds read low 1.02 | S. cerevisiae deletion strains, locus YPL078C, strain atp4, active compounds read low 0.981 | S. cerevisiae deletion strains, locus YPL106C, strain sse1, active compounds read low 0.979 | S. cerevisiae deletion strains, locus YPL240C, strain hsp82, active compounds read low 0.996 | S. cerevisiae deletion strains, locus YPL241C, strain CIN2, active compounds read low 0.971 | S. cerevisiae deletion strains, locus YPL256C, strain CLN2, active compounds read low 0.979 | S. cerevisiae deletion strains, locus YPR119W, strain clb2, active compounds read low 0.988 | S. cerevisiae deletion strains, locus YPR141C, strain kar3, active compounds read low 0.989 | S. cerevisiae deletion strains, locus YPR163C, strain tif3, active compounds read low 0.97 | S. cerevisiae deletion strains, locus YPR167C, strain met16, active compounds read low 1 | S. cerevisiae deletion strains, strain wtn01, active compounds read low 0.993 | S. cerevisiae strains, strain wild type, active compounds read low 0.995
